These results are taken from PubChem BioAssay (NCATS).

Inconclusive results are not listed. Values without a mark were called inactive. Calls of active or inactive are those of the source. Calls come from the whole dose curve; as a rule, active = well fitted curve in the direction sought with a large enough effect; inconclusive = small, poorly fitted or top-dose-only effect, or another doubt; inactive = no such curve, though single readings can be large; an effect the other way counts as inactive or inconclusive.

One test has as its system HEK293. Nature of the test: Cytotoxic Profiling of Annotated Libraries Using Quantitative High-Throughput Screening (AID 1296008). Note: nearly all actives have a fitted effect of over 60% in size. Note: potency is the fitted concentration of half-maximal effect. As to conditions: Five cell lines viability, CellTiter-Glo ATP luminescence, 48-72 h; max response: hits give low values. In a few lines: (§1)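 Cytotoxicity was measured as CellTiter-Glo ATP luminescence, read after 10 min at room temperature. Compound treatment of the cells lasted 48 or 72 hr at 37 degrees Celsius in a qHTS format.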
For orientation: ATP-based viability assays read luminescence as a measure of living cells.

The test system of test [1] is HaCat. Described as above. Particulars: Five cell lines viability, CellTiter-Glo ATP luminescence, 48-72 h; max response: hits give low values. In outline: as §1
In another test the test system is NIH3T3. The test is described as above. Particulars: Five cell lines viability, CellTiter-Glo ATP luminescence, 48-72 h; max response: hits give low values. In outline: as §1
In another test the test system is MCC-13. Put plainly: qHTS assay to identify novel small-molecules to repurpose for Merkel cell carcinoma treatment (AID 1296009). Note: nearly all actives have a fitted effect of over 60% in size. Note: potency is the fitted concentration of half-maximal effect. Particulars: MCC and control cell lines, CellTiter-Glo viability, 72 h; series mostly up to 46 µM. In a few lines: (§2)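 Cell viability measured by CellTiter-Glo following 72 hr compound treatment at 37 degree celsius, with NPC and MIPE libraries tested in 8- and 11-point concentration series.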
Background: In qHTS, concentration-response curves come from the screen itself.

The subject of another test is MCC-26. Described as above. Particulars: MCC and control cell lines, CellTiter-Glo viability, 72 h; series mostly up to 46 µM. In outline:
as §2

The subject of a further test is MKL-1. The test is described as above. Particulars: MCC and control cell lines, CellTiter-Glo viability, 72 h; series mostly up to 46 µM. In a few lines: as §2
In a further test the test system is MKL-2. Described as above. As to conditions: MCC and control cell lines, CellTiter-Glo viability, 72 h; series mostly up to 46 µM. In a few lines: as §2
A further test deals with WaGa. The description is as above. Particulars: MCC and control cell lines, CellTiter-Glo viability, 72 h; series mostly up to 46 µM. In outline:
as §2

Another test has as its system UISO. The test is described as above. As to conditions: MCC and control cell lines, CellTiter-Glo viability, 72 h; series mostly up to 46 µM. In a few lines:
as §2

The test system of the next test is CRL-7250. Put plainly: Cytotoxic Profiling of Annotated Libraries Using Quantitative High-Throughput Screening (AID 1296008). Note: nearly all actives have a fitted effect of over 60% in size. Note: potency is the fitted concentration of half-maximal effect. Particulars: Five cell lines viability, CellTiter-Glo ATP luminescence, 48-72 h; max response: hits give low values. In a few lines:
as §1

The subject of a further test is KB-3-1. The test is described as above. Particulars: Five cell lines viability, CellTiter-Glo ATP luminescence, 48-72 h; max response: hits give low values. In outline: as §1
The next test relates to C33A. Nature of the test: Primary qHTS to identify gynecologic anti-cancer compounds using libraries of approved drugs and bioactive compounds (AID 1345084). Note: nearly all actives have a fitted effect of over 55% in size. As to conditions: Gynecologic cancer cell panel viability, ATPlite luminescence, 48 h; series mostly up to 57.5 µM. In outline: (§3)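 Cells, 1,000 per well, plated 16 h, then exposed 48 h at 37 C to compounds. Viability by ATPlite luminescence after 15 min at room temperature.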

A further test deals with CAOV3. Described as above. Particulars: Gynecologic cancer cell panel viability, ATPlite luminescence, 48 h; series mostly up to 57.5 µM. In a few lines:
as §3

The subject of another test is Es-2. The test is described as above. As to conditions: Gynecologic cancer cell panel viability, ATPlite luminescence, 48 h; series mostly up to 57.5 µM. In a few lines:
as §3

In the next test the test system is HeLa. Described as above. As to conditions: Gynecologic cancer cell panel viability, ATPlite luminescence, 48 h; series mostly up to 57.5 µM. In outline: as §3
The subject of test [2] is HACAT. Nature of the test: qHTS assay to identify novel small-molecules to repurpose for Merkel cell carcinoma treatment (AID 1296009). Note: nearly all actives have a fitted effect of over 60% in size. Note: potency is the fitted concentration of half-maximal effect. Particulars: MCC and control cell lines, CellTiter-Glo viability, 72 h; at 44.8 µM (top of the series) unless noted. In a few lines: as §2
Another test relates to CASKI. Put plainly: Primary qHTS to identify gynecologic anti-cancer compounds using libraries of approved drugs and bioactive compounds (AID 1345084). Note: nearly all actives have a fitted effect of over 55% in size. Particulars: Gynecologic cancer cell panel viability, ATPlite luminescence, 48 h; series mostly up to 57.5 µM. In outline: as §3
% is set by controls: 0 for no effect and ±100 for the full control effect.

As for `CC(C)C[C@H](NC(=O)c1cc2ccccc2s1)C(=O)N1CCN(C(=O)[C@H](CO)NS(=O)(=O)c2ccc(Cl)cc2Cl)CC1`, the Potency in the test with HEK293 is 18.7 µM (active). Moreover, the max response in the test with HaCat [1] is -15.5%; with NIH3T3, -5.73%. The Potency entry in the test with MCC-13, in the test on MCC-26, in the test with MKL-1, in the test on MKL-2 and in the test with WaGa was “inactive” in each case.
As to `CNc1nc(-c2ccc3c(N)n[nH]c3c2)cc(N2C[C@@H](C(=O)NC3CCCCC3)CC[C@@H]2C)n1`, the Potency with HEK293 is 7.43 µM (active). Besides, in the test with HaCat [1], the max response was -5.08%. For the same compound, the Potency entry in the test on MCC-13, in the test on MCC-26, in the test on MKL-1, in the test on UISO and with WaGa was “inactive” in each case.
As to `COc1ccc2cc1Oc1ccc(cc1)C[C@H]1c3cc(c(OC)cc3CCN1C)Oc1c(OC)c(OC)cc3c1[C@H](C2)N(C)CC3`, the Potency with HEK293 was 11.8 µM (active). For the same compound, the max response with NIH3T3 is -30.2%. Further, the Potency entry in the test with MCC-13 and in the test with MCC-26 was “inactive” each time.
With `CCN(CCO)CCCOc1ccc2c(Nc3cc(CC(=O)Nc4cccc(F)c4)[nH]n3)ncnc2c1`, the max response in the test with CRL-7250 is -19.9%; in the test with KB-3-1, -29.8%; in the test on NIH3T3 it was -28.4%. Further, the Potency entry in the test on MCC-13, in the test with UISO, in the test with C33A, in the test on CAOV3, in the test with Es-2 and with HeLa was “inactive” in each case.
Turning to `O=C(Nc1ncc(SCCN2CCCC2)s1)[C@]1(c2ccc(S(=O)(=O)C3CC3)cc2)C[C@@H]1C1CCCCC1`, the Potency was 16.6 µM (active) in the test on HEK293 and 23.5 µM (active) in the test with NIH3T3. The Potency result in the test on MCC-13 and with MCC-26 was “inactive” each time.
On to `Cn1c(=O)c(Oc2ccc(F)cc2F)cc2cnc(NC3CCOCC3)nc21`, for which the figures for the max response in the test on CRL-7250, in the test on KB-3-1 and in the test on NIH3T3 were -20.5%, -6.47% and -13.2%, respectively. Also, the Potency entry with MCC-13, in the test on MCC-26, in the test on MKL-1, in the test on MKL-2, with UISO and in the test with WaGa was “inactive” in each case.
In the case of `CCCC1OC2C[C@@H]3[C@H]4CCC5=CC(=O)C=C[C@]5(C)[C@H]4C(O)C[C@]3(C)[C@]2(C(=O)CO)O1` (stereo partly drawn), the results for the max response with CRL-7250, in the test with KB-3-1 and in the test on NIH3T3 were -14.4%, -2.26% and -21.2%, respectively. The Potency result in the test on MCC-13, with MCC-26, in the test with MKL-1, in the test with UISO and with WaGa was “inactive” each time.
For `N=C1SC(=Cc2ccc(-c3ccc4c(c3)C(=O)NC4=O)o2)C(=O)N1c1ccc(Br)cc1`, the figures for the max response with HEK293 and with NIH3T3 were 1.89% and 1.79%, respectively. Moreover, the call in the test with HaCat [1], with KB-3-1 and with HACAT [2] was inactive. Also, the Potency result in the test on MCC-13, in the test on MCC-26, in the test with MKL-1, in the test on UISO and with WaGa was “inactive” throughout.
As to `CC1=C[C@@H]2[C@@H]([C@@H](O)C[C@@]3(C)[C@H]2C[C@@H](C)[C@]3(O)C(=O)CO)[C@@]2(C)Cc3cnn(-c4ccccc4)c3C=C12`, the Potency with HEK293 was 10.3 µM (active); in the test on HaCat [1], 20.6 µM (active); in the test with NIH3T3, 14.6 µM (active). Further, the Potency entry in the test with MCC-13, with MCC-26, in the test with MKL-1, in the test on MKL-2, in the test on UISO and in the test with WaGa was “inactive” in each case. In addition, the Potency result in the test on CASKI was “inactive”.
`O=C(O)c1ccc(O)c2ncc(N3CCOCC3)cc12`: the max response is 4.93% in the test on HEK293 and 3.25% in the test with KB-3-1. Also, the result in the test on HaCat [1] and in the test on HACAT [2] was inactive. In addition, in the test on MCC-13, the Potency entry is “inactive”. In addition, the Potency was 16.6 µM (active) in the test on MKL-1, 14.8 µM (active) in the test on MKL-2 and 23.5 µM (active) in the test on WaGa.
For the compound `Cc1cccc(-c2[nH]c(C(C)(C)C)nc2-c2ccc3c(c2)OCO3)n1`, the Potency in the test on HEK293 was 4.18 µM (active); in the test on NIH3T3, 7.43 µM (active); with MKL-1, 3.72 µM (active); with MKL-2 it was 0.743 µM (active); with UISO, 1.32 µM (active); in the test with WaGa it was 2.64 µM (active). In the test on HaCat [1], the max response is -21.5%.
As for `Cc1[nH]c(C=C2C(=O)Nc3ccc(S(=O)(=O)N(C)c4cccc(Cl)c4)cc32)c(C)c1C(=O)N1CCN(C)CC1`, the Potency with HEK293 is 5.26 µM (active); in the test on NIH3T3, 9.35 µM (active); in the test with MKL-2, 20.9 µM (active); with WaGa it was 20.9 µM (active). Further, in the test with HaCat [1], the max response was -0.347%.
`C=CC(=O)Nc1cccc(Sc2nc(Nc3ccc(N4CCN(C)CC4)cc3)ncc2Cl)c1`: the Potency in the test with CRL-7250 was 33.2 µM (active); in the test on HaCat [1], 5.8 µM (active). The Potency result in the test with Es-2 was “inactive”.
As to `C#CCN(C)CC1=Cc2ccccc2Oc2ccccc21`, the max response in the test with CRL-7250 was -16.4%; in the test on KB-3-1, -4.88%; with NIH3T3, -28.1%. Also, the Potency result in the test on MCC-13, in the test on MCC-26, in the test with MKL-1, with MKL-2 and in the test with WaGa was “inactive” throughout.
Take `CCCCC(F)(F)[C@@]1(O)CC[C@H]2[C@H](CC(=O)[C@@H]2CCCCCCC(=O)O)O1`: the Potency result with C33A, with CASKI, in the test on Es-2 and with HeLa was “inactive” each time.
Take `CC1(C)C(N(O)C(=O)Nc2ccc(Cl)cc2)N(c2ccc(Cl)cc2)C(=O)N1CC(=O)NN=CC=Cc1ccc([N+](=O)[O-])o1` (stereo not drawn): the Potency entry in the test on MCC-13, in the test on MCC-26 and in the test with UISO was “inactive” each time. Also, the Potency with MKL-2 is 23.5 µM (active).
